Experimental data taken from paper PMC4336329 (PLoS ONE, 2015).
Screen size: about 310,000 compounds; about 14,000 (4.5%) showed an effect of 50% or more. The effect is printed as a negative number. Many of the other results were omitted from the sample, so strong results are more common in it than they were.

Molecular target: human ether-à-go-go-related gene (hERG) potassium channel (human, UniProt Q12809)
Assay: primary screen, population patch clamp on CHO cells stably expressing hERG; higher = less effect of the substance
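Also: peak tail current of the secondary pulse compared with the same well before compound.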

human ether-à-go-go-related gene (hERG) potassium channel, sequence (Q12809 whole entry, looked up): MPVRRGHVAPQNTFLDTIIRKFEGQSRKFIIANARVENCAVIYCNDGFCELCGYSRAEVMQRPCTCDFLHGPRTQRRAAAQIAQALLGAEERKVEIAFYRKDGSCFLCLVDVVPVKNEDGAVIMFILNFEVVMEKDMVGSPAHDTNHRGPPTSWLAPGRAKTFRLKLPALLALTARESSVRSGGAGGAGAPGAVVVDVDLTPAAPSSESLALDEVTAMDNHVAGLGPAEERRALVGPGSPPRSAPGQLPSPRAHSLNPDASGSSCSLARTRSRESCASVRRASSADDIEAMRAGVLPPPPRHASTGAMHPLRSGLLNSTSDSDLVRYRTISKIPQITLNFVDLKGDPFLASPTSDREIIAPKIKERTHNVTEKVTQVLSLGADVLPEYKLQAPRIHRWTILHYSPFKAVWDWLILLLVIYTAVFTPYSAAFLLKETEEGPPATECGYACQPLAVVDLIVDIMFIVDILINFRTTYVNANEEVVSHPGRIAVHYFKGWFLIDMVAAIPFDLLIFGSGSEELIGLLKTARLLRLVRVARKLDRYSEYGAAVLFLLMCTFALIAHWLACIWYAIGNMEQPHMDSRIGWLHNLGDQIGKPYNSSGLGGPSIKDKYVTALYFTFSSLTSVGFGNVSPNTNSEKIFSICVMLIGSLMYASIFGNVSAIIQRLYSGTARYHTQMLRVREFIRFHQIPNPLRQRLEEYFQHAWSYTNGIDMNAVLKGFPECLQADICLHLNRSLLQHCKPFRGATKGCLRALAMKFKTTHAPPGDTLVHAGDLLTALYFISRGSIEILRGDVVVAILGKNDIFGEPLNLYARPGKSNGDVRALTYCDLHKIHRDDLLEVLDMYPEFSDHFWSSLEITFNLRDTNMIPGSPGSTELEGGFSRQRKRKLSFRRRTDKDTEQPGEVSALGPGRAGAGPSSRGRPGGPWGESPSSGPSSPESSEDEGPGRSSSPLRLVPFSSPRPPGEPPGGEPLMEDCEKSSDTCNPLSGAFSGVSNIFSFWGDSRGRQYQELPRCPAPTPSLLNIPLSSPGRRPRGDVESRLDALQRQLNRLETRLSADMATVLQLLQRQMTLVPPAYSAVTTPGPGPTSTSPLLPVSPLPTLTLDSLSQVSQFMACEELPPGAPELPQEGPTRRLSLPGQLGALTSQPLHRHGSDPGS

Row | SMILES | hERG current change (%, negative = inhibition) at 10uM [%]
1 | O=C(NCCc1nc2ccccc2[nH]1)/C(=C/c1ccco1)NC(=O)c1ccc(Br)cc1 | -69.9
2 | Cc1ccccc1-n1c(Cn2c(=O)sc3ccccc32)nnc1SCC(=O)NCC1CCCO1 (centres unmarked) | -2.85
3 | C=CCn1c(CSc2nnc(-c3ccccc3)n2C)n[nH]c1=S | 16.7
4 | Cc1noc(C)c1CSCC(=O)Nc1cc(S(C)(=O)=O)ccc1Cl | 0.564
5 | O=C(NCCSCc1ccccc1)c1ccc(Cl)c(S(=O)(=O)N2CCOCC2)c1 | -50
6 | O=S(=O)(Nc1ccccc1F)c1ccc(Cl)nc1 | 5.63
7 | O=C(Oc1ccnc2cc(Cl)ccc12)N1CCCCCC1 | -23
8 | CC1c2cccn2CCN1S(=O)(=O)c1ccc(F)cc1 (centres unmarked) | -52.3
9 | Cc1cc(N2CCN(C)CC2)nc2ccc(NC(=O)c3ccccc3F)cc12 | -58.4
10 | O=C1c2ccccc2C(=O)N1CCCCSc1nnc2ccccn12 | -22.7
11 | COc1ccc(CNC(=O)COc2ccc(F)cc2)cc1 | 2.33
12 | CC(C)(C)c1cc(NC(=O)CSc2nnc(N)s2)n(-c2ccccc2)n1 | -29.1
13 | CN(C)CC1CCCCC1OC(=O)/C=C/c1ccccc1.Cl (centres unmarked) | -33.2
14 | COc1ccc(S(=O)(=O)NCCc2nnc3ccc(SCC(=O)Nc4nc(C)cs4)nn23)cc1 | 25.3
15 | CCOC(=O)C1(CCOc2ccccc2)CCN(C(C)CSC)CC1 (centres unmarked) | -55.3
16 | CC(C)[C@H]1CN(C)CCN1Cc1cn(C)nc1-c1cccc(Cl)c1 | -27
17 | O=C(CSc1nc(NS(=O)(=O)c2ccccc2)cc(=O)[nH]1)Nc1ccc(F)cc1 | 10.7
18 | CCN(C(=O)COC(=O)C1CCN(S(=O)(=O)c2ccc(C)c(C)c2)CC1)C1CCCCC1 | -10.4
19 | CC(C)CNc1nc(Oc2ccc(=O)[nH]n2)nc(N(C)C)n1 | 8.46
20 | Cc1cccc(OC2CCN(Cc3c(C(=O)N4CCCC4)nc4ccccn34)CC2)c1 | -59.4
21 | [O-][Cl+3]([O-])([O-])[O-].c1ccc(C[n+]2ccccc2)cc1 | -3.58
22 | CN(C)CCCN(C(=O)c1ccc(C(=O)c2ccccc2)cc1)c1nc2cc3c(cc2s1)OCO3.Cl | -56.3
23 | CCN(CC)CCCn1c2c(c(SCC(=O)Nc3nc4ccccc4s3)nc1=O)CCC2 | -71.2

Row | SMILES | hERG current change (%, negative = inhibition) at 10uM [%]
24 | COc1ccc(CCNC(=O)C2CC(c3ccc(C(F)(F)F)cc3)=NO2)cc1 (centres unmarked) | -6.74
25 | CC(=O)Nc1ccc(S(=O)(=O)N(C)Cc2ccccc2)cc1 | -12.7
26 | CCc1ccc2c(CN3CCOCC3)cc(=O)oc2c1 | -31.7
27 | CC(C)C(=O)Nc1ccc2c(c1)nc(CCN1CCCCC1)n2C | -0.778
28 | CCOC(=O)C1CCN(c2cc3c(cc2NC(=O)c2ccccc2Cl)n(C)c(=O)n3C)CC1 | -48.8
29 | CCc1ccccc1NC(=O)CN1CCN(CC(=O)NCc2ccc(Cl)cc2)CC1 | -46.6
30 | CCOc1ccc(NC(=O)CSc2nc3ccccc3c(=O)n2Cc2cccs2)cc1 | 13.6
31 | CCCC[C@H](CN[C@@H](CNC)[C@H](C)CC)NCCC12CCC(CC1)C2 | 10.4
32 | OC(CNCCC(c1ccccc1)c1ccccc1)COc1ccccc1 (centres unmarked) | -71.4
33 | COc1ccccc1-c1noc(CCC(=O)Nc2ccccc2Cl)n1 | -4.71
34 | O=S1(=O)N=C(N2CCN(c3ccc(F)cc3)CC2)c2ccccc21 | -8.87
35 | COCCSc1ccccc1C(=O)Nc1cc([N+](=O)[O-])ccc1OC | -28.8
36 | COc1ccc(CN2CCC(n3nccc3NC(=O)CCOc3ccccc3)CC2)cc1C | -68.7
37 | C[C@H](CCC(=O)O)[C@H]1CC[C@H]2[C@@H]3CC[C@@H]4C[C@H](O)CC[C@]4(C)[C@H]3C[C@H](O)[C@]12C | 11.8
38 | CCCCn1c(-c2cccnc2)nc2cc3[nH]c(=O)c(C(C)C)nc3cc21 | -50.4
39 | Cc1ccc(S(=O)(=O)N2CCN3CCCC3C2)cc1 (centres unmarked) | -6.76
40 | COc1ccc(NC(=O)N2CCc3ccccc3C2)cc1OC | 11.3
41 | O=C(CCN1C(=O)/C(=C/c2ccc(F)cc2)SC1=S)NC1C=CS(=O)(=O)C1 (centres unmarked) | -15.2
42 | COc1ccc(CCC(=O)NCc2cn3ccccc3n2)cc1 | -2.46
43 | Cc1ccccc1OCC(=O)N/N=C/c1cccc(Oc2ccc([N+](=O)[O-])cc2[N+](=O)[O-])c1 | 5.59
44 | C=CCN(C(=O)C1=NN(C2CCS(=O)(=O)C2)C(=O)CC1)c1nc(-c2ccc([N+](=O)[O-])cc2)cs1 (centres unmarked) | -63.5
45 | Cc1cccc(C(=O)OCC(=O)c2c(N)n(CC(C)C)c(=O)n(C)c2=O)c1[N+](=O)[O-] | -29.1
46 | COc1nnc(-c2ccc(C)c(S(=O)(=O)NCCO)c2)c2ccccc12 | -14.6

Row | SMILES | hERG current change (%, negative = inhibition) at 10uM [%]
47 | C#CCOc1nc(Nc2cccc([N+](=O)[O-])c2)nc(OCC#C)n1 | -10.1
48 | CCc1cc(C(=O)Nc2cc(Cl)ccc2N2CCN(C)CC2)sc1C | 3.43
49 | CCN(CC)S(=O)(=O)c1cccc(NC(=O)CCNC(=O)c2ccc([N+](=O)[O-])cc2)c1 | -62.4
50 | Cc1cc(Cl)ccc1OCC(=O)N1CCCCC1 | -0.846
51 | O=C(O)/C(=C/c1cccnc1)NC(=O)c1ccccc1 | 20.3
52 | O=C(COC(=O)CCc1nc2ccccc2s1)NC(=O)NCc1ccco1 | -11.4
53 | CC(NC(=O)/C(C#N)=C/c1ccc(Cl)c([N+](=O)[O-])c1)c1ccccc1 (centres unmarked) | 4.7
54 | O=C(NCCCNC(=O)c1ccc(Cl)cc1Cl)c1ccccn1 | -2.08
55 | COc1ccc(CNCCc2ccccc2)cc1OCC(N)=O | -12
56 | O=C(NCc1ccc(Cl)cc1)C(=O)Nc1nccs1 | 20.7
57 | CCn1cc(CN2CCC(n3nccc3NC(=O)CCOc3ccccc3)CC2)cn1 | -12.9
58 | O=C(c1ccc2c(=O)n3c(nc2c1)CCCCC3)N1CCCCC1 | 17.5
59 | C[n+]1c2n(c3ccccc31)N=C(c1ccccc1)CS2.[Br-] | -47.3
60 | CN(C)S(=O)(=O)N1CCN(C(=O)N2CCCCCC2)CC1 | -12.2
61 | CCCCc1c(C)nc2ccccc2c1SCCC(=O)O | 14.8
62 | COc1ccc(CNCCc2c[nH]c3ccccc23)cc1OC.O=C(O)C(=O)O | -28
63 | Cc1nnc(SCC2=C(C(=O)[O-])N3C(=O)C(NC(=O)Cc4ccccc4)C3SC2)s1.[Na+] (centres unmarked) | 9.74
64 | N#CC1(N2CCN(C(=O)c3ccccc3)CC2)CCCCC1 | 30.1
65 | CC(/C=N/NC(=O)c1ccc(Cn2cc([N+](=O)[O-])cn2)o1)=C\c1ccccc1 | -5.3
66 | COc1ccc(NC(=O)C2CC(=O)OC2(C)C)cc1 (centres unmarked) | 3.44
67 | CCN1CCN(CCCNC(=O)c2cc3c(=O)oc4ccc(C)cc4c3s2)CC1 | -19.1
68 | Cc1cc(/C=C2/C(=O)N(C)C(=S)N2C)ccc1N1CCCC1 | 7.27
69 | O=C(O)Cc1sc(Nc2ccccc2)nc1-c1ccc(Cl)cc1 | 14.6

Row | SMILES | hERG current change (%, negative = inhibition) at 10uM [%]
70 | Cn1cc(CN2CCCC(CO)(Cc3ccccc3)C2)cn1 (centres unmarked) | 4.27
71 | S=C(NCC(c1ccco1)N1CCCC1)Nc1ccccc1 (centres unmarked) | -28.9
72 | Cc1ccc(CNC(=O)C2CCN(S(=O)(=O)N3CCCCC3)CC2)cc1 | -11.4
73 | O=C(CN(Cc1ccccc1Cl)C(=O)c1csnn1)NCc1ccccc1 | -24
74 | O=C(c1ccco1)N1CCN(C(c2ccc(F)cc2)c2nnnn2CC2CCCO2)CC1 (centres unmarked) | -13.7
75 | CNS(=O)(=O)Cc1ccc2[nH]cc(CCN(C)C)c2c1 | 10.6
76 | Oc1ccc(/C=N/Nc2nccnc2Cl)c(O)c1 | 0.455
77 | CC(=O)c1c(C)[nH]c(C(=O)CN2CCN(S(=O)(=O)c3ccccc3[N+](=O)[O-])CC2)c1C | -6.62
78 | Cc1ccc(S(=O)(=O)NCC(=O)OCc2cc(=O)oc3cc(C)ccc23)cc1 | -3.27
79 | CCC(C)NC(=O)CN(C1CCCCC1)S(C)(=O)=O (centres unmarked) | 9.11
80 | O=C(CSc1nc(CCC2CCCC2)nc2ccccc12)NCc1ccc2c(c1)OCO2 | 15
81 | C#CCSc1cc(C(F)(F)F)nc(-c2ccccn2)n1 | -62.9
82 | O=[N+]([O-])c1cccc(-n2nncc2-c2ccccc2)c1 | -1.23
83 | CC1CC(C)CN(C(=O)COC(=O)c2ccc3c(c2)C(=O)N(Cc2ccco2)C3=O)C1 (centres unmarked) | -68.7
84 | CC(=O)c1cccc(NC(=O)N2CCC(C(=O)c3ccc(F)cc3)CC2)c1 | -28.1
85 | CC(=O)Nc1nc(-c2ccccc2)nc(C)c1C(C)=O | -5.89
86 | O=C(c1cccs1)N1CCCC(c2nc3c(nnn3Cc3c(Cl)cccc3Cl)c(=O)[nH]2)C1 (centres unmarked) | -46.9
87 | CCOc1cc(C=O)cc(Br)c1OCC(=O)NCCc1ccccc1 | -81.7
88 | O=C(c1cc(COc2ccc(F)cc2Cl)on1)N1CCCC(c2ccccc2)C1 (centres unmarked) | -5.56
89 | CC1CC(C)CN(CCCNC(=O)C2CCCN(S(=O)(=O)N3CC(C)CC(C)C3)C2)C1 (centres unmarked) | -61
